In PubChem BioAssay (NCATS) one finds Potency and viability (% of control) data, which are given here for 40 compounds.

Values joined by “and” are separate entries in the source; they are usually repeats but may differ in a detail not shown here. Identical values can stand only once. Records with an inconclusive call do not appear. Where a call stands in place of a potency, no number is given. Active and inactive are the calls of the source. Calls follow the shape of the dose curve; as a rule, active = well fitted cell-killing curve with a large enough effect; inconclusive = small, poorly fitted or top-dose-only effect, or effect the other way; inactive = no such curve, though single readings can be large or run the other way.
Potency is read from the fitted curve at half-maximal effect.

The test is described as follows: Viability qHTS for spleen associated tyrosine kinase inhibitor (SYKi) naive MV4-11 cells (AID 1963823). Also: nearly all actives have a fitted effect of over 40% in size. Conditions: MV4-11 AML viability, CellTiter-Glo luminescence, 72 h; series mostly up to 45 µM. An excerpt: Department of Medicine, Hematology/Oncology
University Hospital Frankfurt, Germany.
Trials have shown promising clinical activity of the selective SYK inhibitor entospletinib in patients with high expressing HOXA9/MEIS1 acute leukemias. As the development of resistance mechanisms is a common problem in the use of targeted drugs, we performed a chemical library screen to identify drug sensitivities in SYK inhibitor resistant AML cells. […] Glucocorticoids are potent immunosuppressants which work in part by inhibiting the transcription of cytokine genes.
Described herein is a viability screen to look for activity in the SYK inhibitor naive cell line against four NCATS compound libraries (MIPE 5.0, NPC, NPACT, and Kinase) totaling 11372 compounds. Active hits were reacquired for confirmation and further secondary assay testing.
SEQUENCE No. (e.g., 1, 2, 3, etc.); […] (e.g., Cells, Incubation, Reagent, etc.); VALUE; DESCRIPTION.
1; Media; 2uL; white, solid-bottom Corning assay plate.
2; Compounds; 23nL; Echo acoustic dispenser.
3; Cell; 5uL; 500 cells per well.
4: Incubation; 72hr; 37 C, 5% CO2, 95% humidity.
5; Reagent; 3uL; CellTiter-Glo reagent (Promega).
6; Incubation; 10min; room temperature.
7; Detection; Luminescence; ViewLux plate reader (PerkinElmer).
NOTES (numbers refer to Sequence numbers above
1. Quantitative high-throughput screening (qHTS) of small molecule compounds was conducted on naive SYKi MV4-11 cell line.
2. Twenty-three nanoliter of small molecule compounds were added to each assay plates using the Echo acoustic dispenser (Beckman Coulter).
3. Cells were seeded into the assay plates at a final density of 500 cells in 5uL of media per well using the Multi-drop Combi dispenser.
4. Plates were covered with stainless steel gasketed lids and incubated for 72 hours at standard cell culture conditions.
5. Viability was assessed by adding 3uL of CellTiter-Glo detection reagent (Promega).
6. Plates were covered with gasket lids and incubated for 10 minutes at room temperature.
7. Luminescence was measured on a ViewLux plate reader (PerkinElmer).
On the technique in general: qHTS replaces the single test concentration by a dilution series.
Consider `COc1cc(C2c3cc(O)c(OC)cc3CC(CO)C2CO)ccc1O` (stereo not given), for which the Potency result is “inactive”.
Regarding `CC(C)=CCC/C(C)=C/CC/C(C)=C/CCC(=O)OC/C=C(\C)CCC=C(C)C`, the Potency result is “inactive”.
`CC1(C)CC[C@]2(C(=O)O[C@@H]3O[C@H](CO[C@@H]4O[C@H](CO)[C@@H](O)[C@H](O)[C@H]4O[C@@H]4O[C@H](CO)[C@@H](O)[C@H](O)[C@H]4O)[C@@H](O)[C@H](O[C@@H]4O[C@H](CO)[C@@H](O)[C@H](O)[C@H]4O)[C@H]3O)CC[C@]3(C)C(=CCC4[C@@]5(C)CC[C@@H](O)[C@@](C)(C(=O)O[C@@H]6O[C@H](CO)[C@@H](O)[C@H](O)[C@H]6O)C5CC[C@]43C)[C@@H]2C1` (stereo not given in full): the viability (% of control) was 73.4% [at 9.25 µM] (inactive).
Take `CCC1(c2cnc[nH]2)Cc2ccccc2C1`: the Potency result was “inactive”.
Still for that read-out and setting: next, `c1cc(-c2cnn3cc(-c4ccc(OCCN5CCCCC5)cc4)cnc23)ccn1`: 20.6 nM (active); `CC1(O)CCC2C(C3C1CCC3(C)O)C2(C)C` (stereo not given): “inactive”.
On the same count and under the same terms, as for `C=C1C(=O)OC2CC(C)=C(C(C)CCCO[C@@H]3O[C@H](CO)[C@@H](O)[C@H](O)[C@H]3O)C(O)C12` (stereo not given in full), the entry is “inactive”; as for `COc1ccc2c(c1)CCCC2=O`, “inactive”; as for `COc1ccc(N2CCN(CCCNC(=O)Cn3c(=O)c4cccn4c4c(C)ccnc43)CC2)cc1`, “inactive”.
On to `COc1cccc(CN(C(=O)CC(C)(C)C)[C@H]2C[C@H](C(=O)N3CCNCC3)N(Cc3ccc4c(c3)OCO4)C2)c1`, for which the Potency is 18400 nM (active).
In the case of `CC(=O)O[C@@H]1[C@H](OC(C)=O)C[C@@]2(C)C(CC[C@@H](C)[C@]23Cc2c(O)cc4c(c2O3)CN([C@@H](CCC(=O)O)C(=O)O)C4=O)C1(C)C` (stereo not given in full), the Potency entry was “inactive”.
Same read-out and setting: next, `CC(=O)N[C@@H](CS)C(=O)O`: “inactive”; `CCCc1cc(C)[nH]c(=O)c1CNC(=O)c1cc(-c2ccc(N3CCN(C(C)C)CC3)nc2)cc2c1cnn2C(C)C`: 13 µM (active) and 5.9 µM (active); `Fc1ccc(-c2nc(C3CCNCC3)sc2-c2ccnc(NC3CC3)n2)cc1`: 10300 nM (active).
For `C=CC(C)(O)CC[C@H]1C(=C)CCC2[C@](C)(C(=O)O)CCC[C@@]21C` (stereo not given in full), the Potency result was “inactive”.
The same measure, in the same setting: as for `CC(=O)O[C@@]1(C)[C@@H]2CC(=C(C)C)C(=O)C[C@@]2(C)CC[C@H]1OC(=O)C1(C)OC1C` (stereo not given in full), the entry is “inactive”; as for `Cc1nnc(-c2sc(NC(=O)[C@H](C(C)C)n3c(=O)[nH]c4ccccc4c3=O)nc2C)o1`, “inactive”.
Turning to `CC[C@]1(O)CC2CN(CCc3c([nH]c4ccccc34)[C@@](C(=O)OC)(c3cc4c(cc3OC)N(C)[C@H]3[C@@](O)(C(=O)OC)[C@H](OC(C)=O)[C@]5(CC)C=CCN6CC[C@]43[C@@H]65)C2)C1` (stereo not given in full), the Potency was 33.2 nM (active).
On the same count and under the same terms, next, `Nc1nc2c(ncn2CCC(CO)CO)c(=O)[nH]1`: “inactive”.
As to `C=CCNC(N)=S`, the Potency entry was “inactive”.
In the case of `NC(=O)NO`, the Potency result was “inactive”.
`C=C1C2(C)CC3C4(C)C=CC(=O)OC(C)(C)C4CCC3(C)C1(C(=O)OC)C(=O)C(C)(O)C2=O` (stereo not given): the Potency result was “inactive”.
`CN[C@@H](C)C(=O)N[C@H]1CN(C(=O)CC(C)C)CC[C@H]2CC[C@@H](C(=O)NC(c3ccccc3)c3ccccc3)N2C1=O`: the Potency entry is “inactive”.
On the same count and under the same terms, as for `C[C@@H]1C[C@H]2[C@@H]3CCC4=CC(=O)C=C[C@]4(C)[C@@]3(F)[C@@H](O)C[C@]2(C)[C@@]1(O)C(=O)COP(=O)(O)O`, the entry is “inactive”; as for `CC(C)(O)CNc1nc(Nc2ccnc(C(F)(F)F)c2)nc(-c2cccc(C(F)(F)F)n2)n1`, 14800 nM (active); as for `Cc1ccc(NC(=O)Nc2nnc(Sc3ncnc4cc(OCCCN5CCOCC5)ccc34)s2)cc1`, 14.8 nM (active).
Still for that read-out and setting: next, `CCC(C)/C=C(C)/C=C/C1=CC2=C(Cl)C(=O)C(C)(OC(C)=O)C(=O)C2=CN1C(CCCN=C(N)N)C(=O)O` (stereo not given): “inactive”; `N[C@@]1(C(=O)O)CS(=O)(=O)[C@H]2[C@H](C(=O)O)[C@H]21`: “inactive”.
Same read-out and setting: next, `CC[C@@H](O)C[C@@H]1C(C)=C[C@@H]2CCCC[C@@H]2[C@@]1(C)C(=O)O`: “inactive”; `C#CC(C)(CC)OC(=O)c1ccccc1C(=O)O` (stereo not given): “inactive”; `COCCNCc1ccc(-c2cc3nccc(Oc4ccc(NC(=S)NC(=O)Cc5ccc(F)cc5)cc4F)c3s2)nc1`: 16.4 nM (active).
Turning to `C/C=C(\C)C(=O)O[C@H]1[C@H](O)[C@]2(COC(C)=O)[C@H](O)C[C@]3(C)C(=CCC4[C@@]5(C)CC[C@H](O[C@@H]6O[C@H](C(=O)O)[C@@H](O[C@@H]7O[C@H](CO)[C@@H](O)[C@H](O)[C@H]7O)[C@H](O)[C@H]6O[C@@H]6O[C@H](CO)[C@@H](O)[C@H](O)[C@H]6O)[C@](C)(CO)C5CC[C@]43C)[C@@H]2CC1(C)C` (stereo not given in full), the viability (% of control) is 88% [at 9.25 µM] (inactive).
On to `CC[C@H](C)C(=O)O[C@H]1C[C@@H](C)C=C2C=C[C@H](C)[C@H](CC[C@@H]3C[C@@H](O)CC(=O)O3)[C@H]21`, for which the Potency is 8330 nM (active).
Regarding `CN1c2cc(O)c(N=NC(N)=O)cc2CC1S(=O)(=O)O` (stereo not given), the Potency entry was “inactive”.
Still for that read-out and setting: next, `COc1ccc(S(=O)(=O)N2CCc3cccc(-c4ccncc4)c32)cc1`: 833 nM (active); `O=C1c2ccccc2C(=O)C1c1ccccc1`: “inactive”.
As to `CC(=O)C1=C(C)N(c2cccc(C(F)(F)F)c2)C(=O)N[C@H]1c1ccc(C#N)nc1`, the viability (% of control) is 83.3% [at 9.25 µM] (inactive).
With `N#C/C(=C\c1ccc(O)c(O)c1)C(=O)NCCCc1ccccc1`, the Potency was 8200 nM (active).
`O=C1[C@H](O[C@@H]2O[C@H](CO)[C@@H](O)[C@H](O)[C@H]2O)Oc2ccccc2N1O`: the Potency result was “inactive”.
Same read-out and setting: next, `COc1ccccc1N1CCN(CCCNc2cc(=O)n(C)c(=O)n2C)CC1`: “inactive”.
